According to PubChem BioAssay AID504929 (The Scripps Research Institute Molecular Screening Center, 2011):
Calls of active or inactive are those of the source. How the calls were made is not given here.

Experiment: AlphaScreen signal with amyloid beta 1-40, late-stage follow-up, counter-screen for Wee1 degradation inhibitor project, biochemical, amplified proximity luminescence (AID 504929)
Conditions: Abeta1-40 counterscreen, concentration not given here

SMILES | signal
c1ccc2[nH]c(CNc3nc(N4CCOCC4)nc4c3ncn4-c3ccsc3)nc2c1 | 75% (active)
O=[N+]([O-])c1cccc2[nH]c(CNc3nc(N4CCOCC4)nc4c3ncn4-c3ccsc3)nc12 | 60% (active)
